# High-throughput results from PubChem BioAssay.
# An excerpt weighted towards active compounds, which were near 1.2% of everything screened.
# COUP-TFII inh = NR2F2 transcriptional activity inhibitors, primary screen, cell-based, luciferase reporter, HEK293T, luminescence; COUP transcription factor 2 (Homo sapiens), P24468; 370,000 tested, 0.7% active; HEK293T NGFI-A luciferase reporter; inhibition, % at 8.6 µM;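 active means inhibition above a per-plate cutoff, mean inhibition of test wells between control levels plus 3 SD, cut at about 38% in these data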;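 further: cells cotransfected with COUP-TFII expression vector driving the NGFI-A reporter; 0% = median of COUP-TF2 test wells and 100% = reporter-only cells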
# LRH-1 inv ag = LRH-1 (NR5A2) inverse agonists, primary screen, cell-based, luminescence, HEK293T, StAR-luciferase reporter; Nuclear receptor subfamily 5 group A member 2 (Homo sapiens), O00482; LRH-1 transfected, 24 h; inhibition, % at 3.6 µM; 360,000 tested, 0.13% active; AID 602396, 2012;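 active means inhibition above the mean inhibition of all tested compounds plus 3 SD, cut at about 73% in these data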;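 further: 0% = DMSO wells and 100% = reporter-only cells lacking LRH-1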
# NCOA2 inhibitor = inhibition of GAL4-SRC2 driven luciferase reporter, primary screen, SRC2 inhibitor project, cell-based, luminescence; 370,000 tested, 0.17% active; inhibition, % at 9 µM; Nuclear receptor coactivator 2 (Homo sapiens), Q15596; HEK293 GAL4-SRC2 luciferase reporter;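 active means inhibition above the mean inhibition of all tested compounds plus 3 SD, set per campaign, cut at about 52% in these data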;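 further: 0% = DMSO treated cells and 100% = cells given Gossypol at 36 µM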
# SRC1 inh = SRC1 coactivator transcriptional activity inhibitors, primary screen, cell-based, luminescence | Nuclear receptor coactivator 1 (Homo sapiens), Q15788 | HEK293 GAL4-SRC1 luciferase reporter | inhibition, % at 3.6 µM | 360,000 tested, 0.12% active | AID 588354, 2011;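 active means inhibition above the campaign mean plus 3 SD, with each screening campaign given its own cutoff, cut at about 60% in these data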;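 further: 0% = DMSO treated cells and 100% = gossypol at 36 µM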
# Target sequence (Q15788 whole entry, looked up, the tested form may be a part): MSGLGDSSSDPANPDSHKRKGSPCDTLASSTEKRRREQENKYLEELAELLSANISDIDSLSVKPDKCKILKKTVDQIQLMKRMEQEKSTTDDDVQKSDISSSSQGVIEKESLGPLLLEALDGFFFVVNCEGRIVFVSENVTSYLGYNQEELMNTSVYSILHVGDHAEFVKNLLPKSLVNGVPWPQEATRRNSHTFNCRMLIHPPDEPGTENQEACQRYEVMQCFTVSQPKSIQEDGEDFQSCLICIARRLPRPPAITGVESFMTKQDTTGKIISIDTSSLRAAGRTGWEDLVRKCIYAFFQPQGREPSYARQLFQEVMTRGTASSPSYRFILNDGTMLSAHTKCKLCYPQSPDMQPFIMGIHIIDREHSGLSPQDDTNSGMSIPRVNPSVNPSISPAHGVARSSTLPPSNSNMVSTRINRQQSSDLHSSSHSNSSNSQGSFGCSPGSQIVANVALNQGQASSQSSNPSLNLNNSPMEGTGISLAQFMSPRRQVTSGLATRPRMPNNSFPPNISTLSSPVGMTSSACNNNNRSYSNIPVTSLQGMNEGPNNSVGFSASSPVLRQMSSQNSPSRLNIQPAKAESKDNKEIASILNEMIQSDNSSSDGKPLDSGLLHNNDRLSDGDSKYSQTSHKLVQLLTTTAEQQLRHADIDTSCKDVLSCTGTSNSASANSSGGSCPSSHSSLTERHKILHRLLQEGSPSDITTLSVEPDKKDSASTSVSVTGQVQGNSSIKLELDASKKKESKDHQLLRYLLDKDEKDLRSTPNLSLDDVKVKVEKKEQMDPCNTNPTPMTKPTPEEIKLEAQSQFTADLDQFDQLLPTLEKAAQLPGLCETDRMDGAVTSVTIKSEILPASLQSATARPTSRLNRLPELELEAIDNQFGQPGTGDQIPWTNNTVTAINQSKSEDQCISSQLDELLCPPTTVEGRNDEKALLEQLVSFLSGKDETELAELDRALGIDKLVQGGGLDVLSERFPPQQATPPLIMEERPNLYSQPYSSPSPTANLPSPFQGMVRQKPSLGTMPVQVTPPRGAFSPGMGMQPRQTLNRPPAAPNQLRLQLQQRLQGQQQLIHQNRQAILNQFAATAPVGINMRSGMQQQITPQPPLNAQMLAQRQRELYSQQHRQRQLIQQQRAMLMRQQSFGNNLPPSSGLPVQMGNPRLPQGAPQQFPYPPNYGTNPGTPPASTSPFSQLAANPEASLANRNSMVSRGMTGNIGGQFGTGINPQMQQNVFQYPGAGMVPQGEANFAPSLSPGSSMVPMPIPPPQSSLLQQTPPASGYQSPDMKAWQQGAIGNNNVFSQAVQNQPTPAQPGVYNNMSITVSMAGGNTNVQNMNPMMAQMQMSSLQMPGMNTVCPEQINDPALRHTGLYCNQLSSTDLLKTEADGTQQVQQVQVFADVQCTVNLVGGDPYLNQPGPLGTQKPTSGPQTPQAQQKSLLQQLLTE
# SRC3 inh = SRC3 coactivator transcriptional activity inhibitors, primary screen, cell-based, luminescence. inhibition, % at 3.6 µM. 360,000 tested, 0.17% active. HEK293 GAL4-SRC3 luciferase reporter;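 active means inhibition above a per-campaign cutoff, the mean of all compounds plus 3 SD, cut at about 60% in these data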;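 further: 0% = DMSO-treated cells and 100% = gossypol-treated cells at 36 µM; higher means less SRC3-driven luciferase light from the GAL4 reporter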
# Efflux pump inh = inhibitors of Candida efflux pumps in yeast, primary screen, S. cerevisiae, Nile Red, multiplex; S. cerevisiae Candida pump triplex; inhibition, % at 10 µM; 330,000 tested, 0.44% active; AID 485275, 2010;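 active means plate passing quality check with inhibition over a set limit, or well fluorescence over plate mean plus 4 SD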;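 further: Nile Red retained in pooled yeast measured as flow cytometry median fluorescence; 0% = buffer negative control and 100% = Enniatin B positive control; higher means more Nile Red kept so more efflux inhibition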
# Yeast cmpd fluor = compound fluorescence in yeast efflux pump counter-screen. 1,700 tested, 4% active. shares compounds with Efflux pump inh. S. cerevisiae AD/pABC3, flow cytometry. fluorescence ratio to DMSO, % at 10 µM;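 active means fluorescence ratio to DMSO above its plate's cutoff, the plate mean ratio plus 5 SD, cut at about 210% in these data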;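 further: unstained yeast with no Nile Red so the signal is compound autofluorescence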
# Mdr1 pump inh = inhibitors of Candida albicans Mdr1 efflux, confirmation, flow cytometry, singleplex, Cherry Pick1 set; inhibition, % at 10 µM; AID 588518, 2011; shares compounds with Efflux pump inh; S. cerevisiae AD/CaMDR1, Nile Red efflux; 1,700 tested, 1% active; in the data active means inhibition above about 26%;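 further: 0% = DMSO vehicle and 100% = reference inhibitor; higher means more Nile Red retained so more efflux inhibition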
# Cdr2 pump inh = inhibitors of Candida albicans Cdr2 efflux pump, confirmation, S. cerevisiae AD/CaCDR2, flow cytometry, cherry pick 1, singleplex. 1,700 tested, 4% active. shares compounds with Efflux pump inh. AID 588520, 2011. Nile Red retention ratio vs DMSO, % at 10 µM. Nile Red retention; in the data active means Nile Red retention ratio vs DMSO above about 190%;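 further: higher ratio means more blocking of Cdr2 efflux of the dye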
# Cdr1 pump inh = inhibitors of Candida albicans Cdr1 efflux pump, confirmation, S. cerevisiae AD/CaCDR1, flow cytometry, cherry pick 1, singleplex; 1,700 tested, 1% active; Nile Red efflux; inhibition, % at 10 µM; shares compounds with Efflux pump inh;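 active means inhibition above the screen-wide mean plus twice its standard deviation, cut at about 32% in these data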
# * marks the source's active call; other numbers are inactive results; / = no result shown.
SMILES,COUP-TFII inh,LRH-1 inv ag,NCOA2 inhibitor,SRC1 inh,SRC3 inh,Efflux pump inh,Yeast cmpd fluor,Mdr1 pump inh,Cdr2 pump inh,Cdr1 pump inh
C=CCn1c(SCc2cc(=O)n3ccsc3n2)nc2ccccc2c1=O,15.9,-4.3,6.2,6.8,8.2,0.5*,89.9,0.1,100.1,0.2
COc1cccc(NC(=S)N(CCCN2CCCC2)Cc2cccn2Cc2ccc(Cl)cc2)c1,/,6.1,/,4.7,11.4,-0.1,/,/,/,/
COc1ccc(-c2cnc(SCC(=O)Nc3nc(C(C)(C)C)cs3)n2Cc2ccco2)cc1,10.8,3.3,17.9,-13.4,9.8,0.4*,115.5,0.0,129.1,0.1
O=C(OCc1ccccc1)c1ccc(Br)o1,12.1,-5.1,-5.7,3.5,10.5,1.1*,100.2,0.1,116.2,-0.2
O=C1NC(NS(=O)(=O)c2ccc(Cl)cc2)(C(F)(F)F)C(=O)N1c1ccccc1 (centres undefined),-2.2,10.6,-17.7,13.6,8.5,0.1,/,/,/,/
COc1ccc(NC(=O)/C(C#N)=C/c2cccnc2)c(OC)c1,27.6,10.1,-0.5,8.8,-5.8,0.0,/,/,/,/
OC[C@@H]1CN(CCN2CCOCC2)C[C@H](n2cnc3c(NCc4ccc(F)cc4)ncnc32)O1,-8.9,-6.0,16.8,1.0,1.9,/,/,/,/,/
Cc1cc(=O)oc2c(C(=O)/C=C/c3ccccc3)c(O)ccc12,5.6,15.1,5.9,-24.1,-11.5,0.1,/,/,/,/
O=C(C1CCC1)N1CCc2cc(S(=O)(=O)NCc3ccccn3)ccc21,-16.3,-13.7,10.6,-10.0,2.7,0.7*,109.0,-0.2,101.7,0.0
CCCN1CCCCC(NC(=O)c2ccc(F)c(F)c2)C1=O (centres undefined),7.1,/,4.6,/,/,/,/,/,/,/
COc1ccccc1CC(=O)NC(=O)c1ccccc1O,5.7,-0.1,10.7,16.8,-5.9,3.0*,104.5,-0.3,104.2,0.0
Cc1ccc(S(=O)(=O)N2CCN(S(=O)(=O)c3ccc(C)cc3)C2)cc1,18.8,-3.8,22.6,6.9,-2.3,0.3,/,/,/,/
COc1ccc(C(C(=O)NC(C)(C)C)N(CCO)C(=O)CCC(=O)Nc2cc(C)on2)cc1 (centres undefined),-16.8,1.8,-15.4,2.0,3.0,-0.2,97.2,-0.5,101.7,-0.1
COc1ccccc1NC(=O)c1c(N=Cc2c(O)ccc3ccccc23)cnn1C,4.6,8.0,2.0,11.6,17.8,0.4*,110.0,0.8,102.9,0.1
CCCCCc1ccc(-c2cn(Cc3cccc(OC)c3)nn2)cc1,-8.9,-13.2,-4.8,-11.3,-9.8,0.0,/,/,/,/
CC[n+]1c(/C=C/C=C/N(C(C)=O)c2ccccc2)sc2cc(OC)ccc21,-4.7,/,-13.7,/,/,3.5*,346.1*,2.1,122.9,1.2
CC(=O)OCCn1c2nc(=O)[nH]c(=O)c-2nc2cc(C)c(C)cc21,6.2,-15.6,-7.1,4.1,-15.7,0.7*,121.2,0.1,137.4,0.6
c1ccc2c(c1)CCCN2Cc1nnc2n1CCCCC2,-12.4,6.6,-14.1,-1.2,-8.6,0.0,/,/,/,/
CCOc1ccc(N2C(=O)CC(N(C)Cc3ccccc3)C2=O)cc1 (centres undefined),6.7,-18.2,-6.0,1.8,2.6,15.2*,103.0,-0.2,99.7,-0.1
C=C1C(=O)O[C@H]2[C@H]1[C@H](OC(=O)/C(C)=C\C)C[C@]1(CO1)[C@@H]1[C@H](OC(C)=O)C=C(C)[C@]21O,-4.3,-3.9,-30.2,-13.5,-8.7,/,/,/,/,/
CC1(C)CC[C@]2(C(=O)O)CC[C@]3(C)C(=CCC4[C@]56CC[C@@](O)(OC5)C(C)(C)C6CC[C@]43C)C2C1 (some centres undefined),0.9,-13.3,-15.3,-2.6,4.5,/,/,/,/,/
COc1ccc(NC(=O)c2c[nH]n3c(=O)cc(C4CCN(C(=O)OC(C)(C)C)CC4)nc23)cc1Cl,1.2,9.5,17.9,7.3,-2.5,1.1*,109.0,0.0,114.4,0.2
Cn1c(=O)c(C#N)c(-c2ccc(F)cc2)c2cc(C(=O)c3cc(Cl)cc(Cl)c3O)cnc21,4.0,2.0,-13.5,-0.7,14.7,0.3*,92.1,-0.3,105.7,-0.1
O=C1Nc2ccccc2Nc2ccc([N+](=O)[O-])cc21,0.5,-17.1,-7.3,-33.8,-2.2,0.5,/,/,/,/
COc1ccc(/C=C/c2ccc3ccccc3[n+]2C)cc1OC,/,-53.7,/,-89.0,-67.6,1.1*,226.8,1.9,111.6,1.5
C[C@@H]1CN([C@H](C)CO)C(=O)c2cc(NS(=O)(=O)c3cn(C)cn3)ccc2O[C@H]1CN(C)C(=O)Nc1ccccc1,-1.6,-20.0,-4.4,-14.0,23.3,-0.2,/,/,/,/
COc1ccc(S(=O)(=O)Nc2cc(Sc3ncn[nH]3)c(O)cc2C)cc1,-21.7,-6.5,4.1,7.3,0.1,0.0,104.6,-0.2,95.6,-0.1
Cc1cccc(C)c1NC(=O)C1C(c2ccc3c(c2)OCO3)=Nc2ccccc2N1C(=O)c1ccccn1 (centres undefined),-21.2,-17.1,-23.2,/,/,/,/,/,/,/
O=C(CCN1C(=O)C2C3C=CC(C3)C2C1=O)Nc1c(F)cccc1F (centres undefined),9.3,-9.4,3.8,-6.9,6.6,-0.2,/,/,/,/
COC(=O)c1ccccc1NC(=S)N(Cc1ccc2c(c1)OCO2)Cc1cc2ccc(OC)cc2[nH]c1=O,3.3,-6.9,-9.4,-9.4,-4.5,6.4*,98.9,-0.1,96.0,0.0
